Assay results reported in PubChem BioAssay (EPA / NIEHS).
Results filed as inconclusive are left out. Calls of active or inactive are those of the source. How the source made its calls, unless noted: active means hit-call score of the fitted dose curve at least 0.9, where 1 is the maximum; inconclusive means response in the unintended direction; inactive means score below 0.9.

How the values were obtained:
[1] = TOX21_p53_BLA_p2_viability: Viability Assessment in the Tox21 HCT-116 p53 Agonism Beta-lactamase Assay, Phase 2 (AID 2283591);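 further: compound exposure lasted 16 h at 37 °C; actives lower the ATP signal meaning cytotoxicity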
Procedure, shortened: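 Cytotoxicity readout: CellTiter-Glo ATP luminescence, 30 min at room temperature, after the beta-lactamase read. Cells were HCT116 exposed 16 h at 37C to compounds pin-transferred at 217-fold dilution from DMSO stocks.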

[2] = target: Cellular tumor antigen p53 (Homo sapiens) (UniProt P04637); assay: TOX21_p53_BLA_p3_ratio: Tox21 HCT-116 p53 Agonism Beta-lactamase Assay, Ratio, Phase 3 (AID 2283596)
Sequence of Cellular tumor antigen p53 (Homo sapiens) (P04637 whole entry, looked up): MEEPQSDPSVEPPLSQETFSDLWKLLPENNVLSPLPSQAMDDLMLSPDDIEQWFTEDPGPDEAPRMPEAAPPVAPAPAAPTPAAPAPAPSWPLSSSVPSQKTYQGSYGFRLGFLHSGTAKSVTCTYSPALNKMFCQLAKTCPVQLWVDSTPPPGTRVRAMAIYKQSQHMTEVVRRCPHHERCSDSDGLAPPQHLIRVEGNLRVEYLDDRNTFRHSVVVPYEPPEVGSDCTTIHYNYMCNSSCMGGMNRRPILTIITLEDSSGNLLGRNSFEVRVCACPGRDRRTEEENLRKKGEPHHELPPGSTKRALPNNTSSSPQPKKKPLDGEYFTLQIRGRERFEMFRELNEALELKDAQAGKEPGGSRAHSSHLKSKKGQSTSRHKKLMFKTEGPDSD
Procedure, shortened: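 Cells were seeded at 4000/well, rested 5 h at 37C, then dosed with DMSO compound solutions (217-fold dilution) for 16 h. CCF4-AM substrate was loaded for 2 h at room temperature, and the 460/530 nm emission ratio was fitted for gain of signal versus DMSO.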

[3] = TOX21_p53_BLA_p4_viability: Viability Assessment in the Tox21 HCT-116 p53 Agonism Beta-lactamase Assay, Phase 4 (AID 2283597);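 further: hits lower the luminescence signal meaning cytotoxicity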
Procedure, shortened: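 Cytotoxicity as reduced cellular ATP (CellTiter-Glo luminescence, 30 min room temperature), measured in the same wells following the CCF4 FRET p53 reading. Human HCT-116 cells received compounds in DMSO (217-fold dilution) for 16 h.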

[4] = TOX21_p53_BLA_p5_viability: Viability Assessment in the Tox21 HCT-116 p53 Agonism Beta-lactamase Assay, Phase 5 (AID 2283600)
Procedure, shortened: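 Viability came from CellTiter-Glo ATP luminescence, read after 30 min at room temperature. Before this, HCT-116 p53-bla cells (4000/well) had 16 hours of compound exposure at 37C, with DMSO stocks diluted 217-fold on transfer.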

[5] = target: Cellular tumor antigen p53 (Homo sapiens) (UniProt P04637); assay: TOX21_p53_BLA_p4_ratio: Tox21 HCT-116 p53 Agonism Beta-lactamase Assay, Ratio, Phase 4 (AID 2283601)
Procedure, shortened: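 Signal is the blue/green (460nm/530nm) ratio of cleaved versus uncleaved CCF4-AM substrate, read after 2 h substrate loading. Cells were HCT116 carrying the p53-responsive beta-lactamase reporter, dosed 16 h at 37C, 5% CO2; CellTiter-Glo measured in parallel.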

[6] = target: Cellular tumor antigen p53 (Homo sapiens) (UniProt P04637); assay: TOX21_p53_BLA_p5_ratio: Tox21 HCT-116 p53 Agonism Beta-lactamase Assay, Ratio, Phase 5 (AID 2283599)
Procedure, shortened: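 Beta-lactamase reporter ratio (blue 460 nm over green 530 nm, 405 nm excitation) after 2 h CCF4-AM loading, in HCT-116 cells exposed 16 h at 37 C to compounds pinned at 217-fold dilution. Increases relative to DMSO baseline scored.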

[7] = CCTE_Harrill_HTTr_Viability_MCF7: CCTE's 6-hour Cell Viability Assessment for the High-Throughput Transcriptomics (HTTr) Platform, in MCF-7 cells cultured in DMEM + 10% fetal bovine serum, Harrill Lab (AID 2284010; active means hit-call score of the fitted dose curve at least 0.9, where 1 is the maximum; inactive means score below 0.9)
Procedure, shortened: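 Propidium iodide exclusion, imaged by high-content analysis, gauged viability after a six-hour exposure across eight concentrations. Cells were MCF-7 grown in DMEM with 10% fetal bovine serum; fits run in both directions against DMSO.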

[8] = CCTE_Harrill_HTTr_Apoptosis_MCF7: CCTE's 6-hour Apoptosis Assessment for the High-Throughput Transcriptomics (HTTr) Platform, in MCF-7 cells cultured in DMEM + 10% fetal bovine serum, Harrill Lab (AID 2284011; active means hit-call score of the fitted dose curve at least 0.9, where 1 is the maximum; inactive means score below 0.9)
Procedure, shortened: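 High-content imaging of CellEvent Caspase 3/7 Green signal follows a six-hour exposure, with eight concentrations per chemical. MCF-7 cells grown in DMEM plus 10% fetal bovine serum; activity fitted in both directions against DMSO.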

[9] = CCTE_Harrill_HTTr_CellCount_MCF7: CCTE's Cell Proliferation Assessment for the High-Throughput Transcriptomics (HTTr) Platform, Harrill Lab (AID 2284012);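 further: cells exposed to compound for six hours; intended direction is loss of nuclei count meaning fewer cells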
Procedure, shortened: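 Cell count from high-content imaging of Hoechst-labeled nuclei serves as viability/growth readout. Chemicals were applied to MCF-7 cells in eight concentrations for six hours, with fitting in both directions relative to DMSO.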

Measured: outcome

C=CC[N+]1([C@H]2C[C@H]3[C@@H]4CC[C@H]5C[C@H](OC(C)=O)[C@@H](N6CCCCC6)C[C@]5(C)[C@H]4CC[C@]3(C)[C@H]2OC(=O)CC)CCCCC1
inactive: [1] | [2] | [3] | [4] | [5]

ClC1=C(Cl)C1(Cl)Cl
inactive: [1] | [2] | [3] | [4] | [5]

NC(=O)NC(=O)Cc1ccccc1
inactive: [1] | [2] | [3] | [6] | [5]

O=C1c2ccccc2C(=O)c2cc(Cl)ccc21
inactive: [1] | [2] | [3] | [4]

OCc1ccccc1O
inactive: [1] | [2] | [6] | [4]

CCCc1nc(C(C)(C)O)c(C(=O)OCc2oc(=O)oc2C)n1Cc1ccc(-c2ccccc2-c2nn[nH]n2)cc1
inactive: [1] | [2] | [6]

Cc1ncc(CO)c(C=O)c1O
inactive: [1] | [2] | [3] | [6] | [4] | [5]

CCN(CC)CCOC(=O)C(Cc1cccc2ccccc12)CC1CCCO1 (configuration not stated)
inactive: [1] | [2] | [3] | [5]

C[N+](C)(C)CC[N+]1(C)Cc2c(Cl)c(Cl)c(Cl)c(Cl)c2C1
inactive: [1] | [2] | [3] | [6] | [5]

CC12CC3CC(C)(C1)CC(N)(C3)C2
inactive: [1] | [2] | [3] | [6] | [5]

OCC1(CO)COCOC1
inactive: [1] | [2] | [6] | [4] | [5]

C=C[Si](OC(=C)C)(OC(=C)C)OC(=C)C
inactive: [1] | [2] | [6] | [4]

CCO[Si](OCC)(OCC)OCC
inactive: [1] | [2] | [3] | [6] | [5]

CC[C@H](CC[C@@H](C)[C@H]1CC[C@H]2[C@@H]3CC=C4C[C@@H](O)CC[C@]4(C)[C@H]3CC[C@]12C)C(C)C
inactive: [1] | [2] | [3] | [6] | [4] | [5] | [7] | [8] | [9]

O=NN(CCCl)C(=O)NCCCl
inactive: [1] | [2] | [3] | [6] | [5]

N#C/C(=C1\SCC(c2ccccc2Cl)S1)n1ccnc1 (configuration not stated)
inactive: [1] | [2] | [3] | [6] | [5]

O=C(O)c1c(Cl)cccc1Cl
inactive: [1] | [2] | [3] | [6] | [4] | [5]

ClCC=CCCl
inactive: [1] | [2] | [3] | [6] | [5]

CCCCCCCCCCCCCCCCSCC(COC)COP(=O)([O-])OCC[N+](C)(C)C (configuration not stated)
inactive: [1] | [2] | [3] | [5]

O=C(O)CNC(=O)c1ccccc1I
inactive: [1] | [2] | [6] | [4]

O=C(Cc1cccs1)N[C@@H]1C(=O)N2C(C(=O)[O-])=C(C[n+]3ccccc3)CS[C@H]12
inactive: [1] | [2] | [6] | [4] | [5]

Cc1cccc(C)c1NC(=O)C1CCCCN1C (configuration not stated)
inactive: [1] | [2] | [6] | [4]

O=Cc1cccc([N+](=O)[O-])c1
inactive: [1] | [2] | [3] | [5]

CCOc1ccc(NC(=S)Nc2ccc(OCC)cc2)cc1
inactive: [1] | [2] | [3] | [5]

CC[N+](CC)(CCNC(=O)C(=O)NCC[N+](CC)(CC)Cc1ccccc1Cl)Cc1ccccc1Cl
inactive: [1] | [2] | [3] | [5]

CCCCCC
inactive: [1] | [2] | [6] | [5]

CC(=O)Nc1c(I)cc(I)c(C(=O)O)c1I
inactive: [1] | [2] | [6] | [5]

CC(C)CC=O
inactive: [1] | [3] | [6]

C1CCC2=NCCCN2CC1
inactive: [1] | [3] | [6] | [4]

COc1cc2nc(N3CCN(C(=O)C4CCCO4)CC3)nc(N)c2cc1OC (configuration not stated)
inactive: [1] | [3] | [6] | [4] | [5]

CCN(CC)CCc1nc(-c2ccccc2)no1
inactive: [1] | [2] | [6] | [5]

Cc1c(N)cccc1[N+](=O)[O-]
inactive: [1] | [3] | [6] | [4]

CC[N+](C)(C)c1cccc(O)c1
inactive: [1] | [2] | [6] | [5]

CC(=O)[C@@]1(O)CC[C@H]2[C@@H]3C[C@H](C)C4=CC(=O)CC[C@]4(C)[C@H]3CC[C@@]21C
inactive: [1] | [3] | [6]

CCC1=C(C)CN(C(=O)NCCc2ccc(S(=O)(=O)NC(=O)NC3CCC(C)CC3)cc2)C1=O (configuration not stated)
inactive: [1] | [3] | [6]
